Results on 10 compounds are retold here after PubChem BioAssay (NCI).

A short description of assay [1]: NCI Yeast Anticancer Drug Screen. Data for the rad50 strain (AID 155).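 Further: 0% = growth of vehicle-only cultures of the same strain.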 The settings on record: S. cerevisiae rad50 strain growth inhibition, active compounds read high. Summed up:
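Compounds were tested on a yeast strain with an engineered DNA damage repair alteration; the reported value is growth inhibition normalised to vehicle treatment.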

Assay [2] can be described thus: NCI Yeast Anticancer Drug Screen. Data for the mec2-1 strain (AID 157). The settings on record: S. cerevisiae mec2-1 strain, active compounds read high. Summed up: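 Cells of the genetically defined mec2-1 yeast strain are incubated with test compound. Inhibition of growth is calculated against vehicle-treated controls.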
Assay [3] in a line: NCI Yeast Anticancer Drug Screen. Data for the sgs1 mgt1 strain (AID 161).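 Further: 0% = growth of cultures given vehicle only.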 The settings on record: S. cerevisiae sgs1 mgt1 strain, active compounds read high. In short, it runs like this:
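Read-out: growth inhibition vs vehicle controls. Cells: mutant yeast strain deficient in DNA damage repair.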

Assay [4] can be described thus: NCI Yeast Anticancer Drug Screen. Data for the cln2 rad14 strain (AID 165).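 Further: 0% = growth equal to vehicle treated cultures.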 Conditions: S. cerevisiae cln2 rad14 strain, active compounds read high. In short, it runs like this:
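The screen exposed genetically defined yeast (cln2 rad14) to test compounds and scored growth inhibition relative to vehicle-treated controls.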

Assay [5] is described as follows: NCI Yeast Anticancer Drug Screen. Data for the bub3 strain (AID 167). Conditions: S. cerevisiae bub3 mutant strain, active compounds read high. Summed up:
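Growth of a checkpoint-deficient yeast mutant is measured after compound exposure. Values represent inhibition relative to vehicle.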

Assay [6] in a line: NCI Yeast Anticancer Drug Screen. Data for the mlh1 rad18 strain (AID 175). Conditions: S. cerevisiae mlh1 rad18 strain growth inhibition, active compounds read high. Summed up: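 Compound-treated yeast growth, normalised to vehicle controls. Strain bears defined DNA repair mutations.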
[7] abbreviates: at 5.0 µM (retest, dose inferred, filed as 0.5).
Where [8] appears, read: at 50.0 µM (retest, dose inferred, filed as 5.0).

SMILES strings stand for the structures. Compounds without any hit were thinned out: in the full panel of roughly 79,000, 15% have a hit. Unmarked numbers belong to inactive results. Calls of active or inactive are those of the source. No stated cut-off is given here; in the data, active means growth inhibition above about 70%; inactive means the rest.

As for `O/N=C(/CN1CCN(c2ccccc2)CC1)c1ccccc1`, the growth inhibition is 1% in assay [1] (setting [7]); -1% in assay [1] (setting [8]); 45.4% in assay [1] (at 50.0 µM); 0% in assay [2] (setting [7]); -2% in assay [2] (setting [8]); -14.4% in assay [2] (at 50.0 µM). For the same compound, the growth inhibition in assay [3] (setting [7]) is -4%; in assay [3] (setting [8]), -3%; in assay [3] (at 50.0 µM), 10.7%; in assay [4] (setting [7]), 2%; in assay [4] (setting [8]), 1%; in assay [4] (at 50.0 µM), -68.2%. Also, the growth inhibition in assay [5] (setting [7]) is -2%; in assay [5] (setting [8]), -2%; in assay [5] (at 50.0 µM), 13.4%; in assay [6] (setting [7]), 1%; in assay [6] (setting [8]) it was -4%; in assay [6] (at 50.0 µM), -3.8%.
As to `O=C(CBr)N1c2ccccc2Sc2ccc3ccccc3c21`, the growth inhibition in assay [1] (setting [7]) is 93% (active); in assay [1] (setting [8]), 99% (active); in assay [1] (at 50.0 µM) it was 90.5% (active); in assay [2] (setting [7]), 49%; in assay [2] (setting [8]), 99% (active); in assay [2] (at 50.0 µM), 90.7% (active). In addition, the growth inhibition was 81% (active) in assay [3] (setting [7]); 99% (active) in assay [3] (setting [8]); 91.7% (active) in assay [3] (at 50.0 µM); 62% in assay [4] (setting [7]); 99% (active) in assay [4] (setting [8]); 90% (active) in assay [4] (at 50.0 µM). Further, the growth inhibition was 74% (active) in assay [5] (setting [7]); 99% (active) in assay [5] (setting [8]); 91% (active) in assay [5] (at 50.0 µM); 88% (active) in assay [6] (setting [7]); 98% (active) in assay [6] (setting [8]); 88.2% (active) in assay [6] (at 50.0 µM).
With `Cc1[nH]nc(C(=O)N/N=C/c2cccs2)c1N=NN(C)C`, the growth inhibition was 73% (active) in assay [1] (setting [7]); 96% (active) in assay [1] (setting [8]); 97.2% (active) in assay [1] (at 50.0 µM); 15% in assay [2] (setting [7]); 98% (active) in assay [2] (setting [8]); 82.9% (active) in assay [2] (at 50.0 µM). The growth inhibition in assay [3] (setting [7]) is 19%; in assay [3] (setting [8]), 73% (active); in assay [3] (at 50.0 µM), 97% (active); in assay [4] (setting [7]), -3%; in assay [4] (setting [8]), 96% (active); in assay [4] (at 50.0 µM) it was 99.3% (active). For the same compound, the growth inhibition is -1% in assay [5] (setting [7]); 95% (active) in assay [5] (setting [8]); 87.6% (active) in assay [5] (at 50.0 µM); 80% (active) in assay [6] (setting [7]); 98% (active) in assay [6] (setting [8]); 99% (active) in assay [6] (at 50.0 µM).
As for `COc1cc(CNC(=O)CCCCCCCC/C=C/Br)ccc1O`, the growth inhibition in assay [1] (setting [7]) is -32%; in assay [1] (setting [8]) it was 93% (active); in assay [1] (at 50.0 µM), 84.7% (active); in assay [2] (setting [7]), -7%; in assay [2] (setting [8]) it was 96% (active); in assay [2] (at 50.0 µM) it was 85.8% (active). Moreover, the growth inhibition was -2% in assay [3] (setting [7]); 92% (active) in assay [3] (setting [8]); 90.5% (active) in assay [3] (at 50.0 µM); -4% in assay [4] (setting [7]); 94% (active) in assay [4] (setting [8]); 85% (active) in assay [4] (at 50.0 µM). Further, the growth inhibition in assay [5] (setting [7]) is -4%; in assay [5] (setting [8]) it was 95% (active); in assay [5] (at 50.0 µM) it was 87.6% (active); in assay [6] (setting [7]), -16%; in assay [6] (setting [8]), 92% (active); in assay [6] (at 50.0 µM), 87.5% (active).
Consider `O=C1c2ccc(O)c(O)c2C(=O)c2cccc(O)c21`, for which the growth inhibition in assay [1] (setting [7]) was 68%; in assay [1] (setting [8]), 72% (active); in assay [1] (at 50.0 µM), 28.1%; in assay [2] (setting [7]), 30%; in assay [2] (setting [8]), 49%; in assay [2] (at 50.0 µM), 3.9%. Further, the growth inhibition in assay [3] (setting [7]) was 83% (active); in assay [3] (setting [8]), 84% (active); in assay [3] (at 50.0 µM), 36.6%; in assay [4] (setting [7]), 34%; in assay [4] (setting [8]), 46%; in assay [4] (at 50.0 µM), 22.7%. The growth inhibition is 91% (active) in assay [5] (setting [7]); 93% (active) in assay [5] (setting [8]); 18.4% in assay [5] (at 50.0 µM); 83% (active) in assay [6] (setting [7]); 88% (active) in assay [6] (setting [8]); 26.3% in assay [6] (at 50.0 µM).
Regarding `CCCCCCCCC(N)CCCCCCCC`, the growth inhibition is 99% (active) in assay [1] (setting [7]); 98% (active) in assay [1] (setting [8]); 99% (active) in assay [1] (at 50.0 µM); 100% (active) in assay [2] (setting [7]); 99% (active) in assay [2] (setting [8]); 99% (active) in assay [2] (at 50.0 µM). Further, the growth inhibition was 99% (active) in assay [3] (setting [7]); 99% (active) in assay [3] (setting [8]); 46% in assay [3] (at 50.0 µM); 96% (active) in assay [4] (setting [7]); 99% (active) in assay [4] (setting [8]); 98.8% (active) in assay [4] (at 50.0 µM). In addition, the growth inhibition in assay [5] (setting [7]) is 99% (active); in assay [5] (setting [8]), 98% (active); in assay [5] (at 50.0 µM), 99.2% (active); in assay [6] (setting [7]), 99% (active); in assay [6] (setting [8]), 98% (active); in assay [6] (at 50.0 µM), 99.5% (active).
With `Cc1c(C)c(NC(=O)/C=C/C(=O)O)c(C)c(C)c1NC(=O)/C=C\C(=O)O`, the growth inhibition in assay [1] (setting [7]) is -14%; in assay [1] (setting [8]) it was 14%; in assay [1] (at 50.0 µM) it was 61.7%; in assay [2] (setting [7]) it was -6%; in assay [2] (setting [8]) it was 37%; in assay [2] (at 50.0 µM) it was 88.8% (active). Moreover, the growth inhibition was -13% in assay [3] (setting [7]); 11% in assay [3] (setting [8]); 89.9% (active) in assay [3] (at 50.0 µM); 7% in assay [4] (setting [7]); 11% in assay [4] (setting [8]); 42.2% in assay [4] (at 50.0 µM). Also, the growth inhibition in assay [5] (setting [7]) is -4%; in assay [5] (setting [8]), 35%; in assay [5] (at 50.0 µM) it was 86.3% (active); in assay [6] (setting [7]) it was -31%; in assay [6] (setting [8]) it was 58%; in assay [6] (at 50.0 µM), 59.6%.
Take `CNC(=O)NN(C)C=O`: the growth inhibition is 0% in assay [1] (setting [7]); 2% in assay [1] (setting [8]); -12.1% in assay [1] (at 50.0 µM); 4% in assay [2] (setting [7]); 2% in assay [2] (setting [8]); 45.5% in assay [2] (at 50.0 µM). Besides, the growth inhibition in assay [3] (setting [7]) was 2%; in assay [3] (setting [8]), 1%; in assay [3] (at 50.0 µM) it was -7.95%; in assay [4] (setting [7]) it was -2%; in assay [4] (setting [8]), -4%; in assay [4] (at 50.0 µM), 12.1%. Also, the growth inhibition in assay [5] (setting [7]) was -2%; in assay [5] (setting [8]) it was -5%; in assay [5] (at 50.0 µM), -4.35%; in assay [6] (setting [7]) it was -4%; in assay [6] (setting [8]) it was -3%; in assay [6] (at 50.0 µM), -4.55%.
With `Oc1ccc(Br)cc1-c1nc2cc(Cl)c(Cl)cc2nc1-c1cc(Br)ccc1O`, the growth inhibition in assay [1] (setting [7]) was 48%; in assay [1] (setting [8]) it was 80% (active); in assay [1] (at 50.0 µM) it was 81.2% (active); in assay [2] (setting [7]), 46%; in assay [2] (setting [8]) it was 85% (active); in assay [2] (at 50.0 µM) it was 86.3% (active). For the same compound, the growth inhibition in assay [3] (setting [7]) was 44%; in assay [3] (setting [8]) it was 88% (active); in assay [3] (at 50.0 µM), 88.6% (active); in assay [4] (setting [7]), 47%; in assay [4] (setting [8]), 91% (active); in assay [4] (at 50.0 µM), 86.1% (active). In addition, the growth inhibition was 45% in assay [5] (setting [7]); 86% (active) in assay [5] (setting [8]); 81.7% (active) in assay [5] (at 50.0 µM); 48% in assay [6] (setting [7]); 90% (active) in assay [6] (setting [8]); 80.7% (active) in assay [6] (at 50.0 µM).
Consider `N#CSCCSCc1ccc(Cl)cc1`, for which the growth inhibition in assay [1] (setting [7]) was 4%; in assay [1] (setting [8]), 99% (active); in assay [1] (at 50.0 µM) it was 99.2% (active); in assay [2] (setting [7]) it was 25%; in assay [2] (setting [8]), 99% (active); in assay [2] (at 50.0 µM) it was 99.5% (active). Besides, the growth inhibition in assay [3] (setting [7]) is 7%; in assay [3] (setting [8]), 99% (active); in assay [3] (at 50.0 µM), 99.4% (active); in assay [4] (setting [7]), -6%; in assay [4] (setting [8]) it was 99% (active); in assay [4] (at 50.0 µM), 98.9% (active). Besides, the growth inhibition is -6% in assay [5] (setting [7]); 99% (active) in assay [5] (setting [8]); 99.5% (active) in assay [5] (at 50.0 µM); 6% in assay [6] (setting [7]); 99% (active) in assay [6] (setting [8]); 99.3% (active) in assay [6] (at 50.0 µM).
